Results reported in publication PMC4336329 (PLoS ONE, 2015).
About 14,000 (4.5%) of roughly 310,000 compounds showed an effect of 50% or more. The effect is printed as a negative number. What follows is part of a selection rich in strong results, with near analogues and random picks from the rest.

target: human ether-à-go-go-related gene (hERG) potassium channel (human, UniProt Q12809); assay: primary screen, population patch clamp on CHO cells stably expressing hERG; higher = less effect of the substance
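Further: peak tail current of the secondary pulse compared with the same well before compound.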

Chain of human ether-à-go-go-related gene (hERG) potassium channel (Q12809 whole entry, looked up): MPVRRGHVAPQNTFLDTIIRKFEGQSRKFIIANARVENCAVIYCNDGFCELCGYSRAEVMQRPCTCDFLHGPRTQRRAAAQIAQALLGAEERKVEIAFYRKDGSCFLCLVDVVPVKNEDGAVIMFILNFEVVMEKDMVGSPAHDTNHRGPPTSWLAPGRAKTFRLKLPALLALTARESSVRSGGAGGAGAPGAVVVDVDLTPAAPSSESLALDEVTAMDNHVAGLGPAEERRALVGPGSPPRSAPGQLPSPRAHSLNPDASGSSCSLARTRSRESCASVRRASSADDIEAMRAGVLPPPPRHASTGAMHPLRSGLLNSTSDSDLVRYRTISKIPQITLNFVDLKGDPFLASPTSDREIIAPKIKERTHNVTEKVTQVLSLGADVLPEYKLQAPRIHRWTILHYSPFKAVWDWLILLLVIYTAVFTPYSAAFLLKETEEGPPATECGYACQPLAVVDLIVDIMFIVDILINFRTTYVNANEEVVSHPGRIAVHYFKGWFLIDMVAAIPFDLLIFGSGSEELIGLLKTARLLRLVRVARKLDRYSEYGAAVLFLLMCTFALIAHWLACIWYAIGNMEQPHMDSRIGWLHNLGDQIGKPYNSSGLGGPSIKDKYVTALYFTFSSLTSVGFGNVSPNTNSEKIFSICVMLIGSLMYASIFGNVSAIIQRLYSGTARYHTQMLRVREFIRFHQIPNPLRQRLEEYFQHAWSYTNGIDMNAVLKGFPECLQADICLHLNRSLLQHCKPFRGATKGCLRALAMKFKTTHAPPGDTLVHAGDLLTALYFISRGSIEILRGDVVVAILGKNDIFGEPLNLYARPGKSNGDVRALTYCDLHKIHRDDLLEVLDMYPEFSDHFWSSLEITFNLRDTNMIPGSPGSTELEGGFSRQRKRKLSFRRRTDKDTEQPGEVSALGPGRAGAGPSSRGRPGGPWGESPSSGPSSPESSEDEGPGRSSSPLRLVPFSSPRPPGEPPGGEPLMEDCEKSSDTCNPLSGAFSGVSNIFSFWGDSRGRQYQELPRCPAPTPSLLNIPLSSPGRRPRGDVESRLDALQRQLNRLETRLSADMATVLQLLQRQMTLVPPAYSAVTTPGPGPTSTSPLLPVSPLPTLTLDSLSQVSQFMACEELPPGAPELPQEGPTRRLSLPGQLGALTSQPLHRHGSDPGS

SMILES	hERG current change (%, negative = inhibition) at 10uM [%]
COc1ccc2[nH]cc(C(=O)CN3CCN(C4CCCCC4)CC3)c2c1	-54.8
Cc1ccc(C)c(OCCC(=O)OCC(=O)c2c(N)n(C)c(=O)n(C)c2=O)c1	-55.5
CC(C)(C)C(=O)N1CCN(c2nc3ccc(Cl)cc3s2)CC1	-12.2
CN(C)c1nc2c(N)ncnc2n1[C@H]1O[C@@H](CO)[C@H](O)[C@@H]1O	7.28
O=C(NCCN1CCOCC1)c1cc(-c2ccccc2Cl)nc2ccccc12	-15
CC1(C)CCC(=O)N2CC[C@H]3C[C@H](OC(=O)Nc4ccc5c(c4)OCO5)C[C@@H]1[C@H]32	-0.41
CCCCn1c(N)c(Sc2ccc(C)cc2)c(=O)[nH]c1=O	2
O=C(c1ccccn1)C1CCCN(Cc2cn[nH]c2-c2cc3ccccc3o2)C1 (stereo not drawn)	-70
CCOc1ccc(C(=O)NCCCN(CC)CC)cc1	-51.8
COc1ccc(-n2cc(-c3ccc(OC)c(OC)c3)[nH]c2=S)cc1	6.1
CCOc1ccc(-c2n[nH]c(C)c2Oc2ccc(OC)cc2)c(O)c1	-6.31
CCOc1ccc(-c2cc(CCCC(=O)NCc3cccnc3)no2)cc1	-35
O=C(N1CCN(c2ccccc2)CC1)C1(S(=O)(=O)c2ccc(Cl)cc2)CC1	-42.1
Cc1nn(C(C)C)c(C)c1CN1CCN(Cc2ccsc2)C(CCO)C1 (stereo not drawn)	0.518
O=C(C(=O)N1CCCc2ccccc21)c1c[nH]c2ccccc12	4.5
CCOCCCNC(=O)C(c1ccc(OC)cc1)N(Cc1ccc2c(c1)OCO2)C(=O)CNC(C)=O (stereo not drawn)	15.3
O=C(NCCc1ccc(Cl)cc1)C1CCCN(S(=O)(=O)N2CCCCCC2)C1 (stereo not drawn)	-18.7
O=C(CN1CCOCC1)Nc1ccc(NC(=O)c2ccccc2F)cc1	10.7
CCN(CC(=O)NCc1cccs1)C(=O)c1ccc(S(=O)(=O)N(C)C)cc1	48.6
O=C(C1CCC1)N1CCN(c2ccc(Cl)cc2)CC1	-5.33
Cc1nc2c(C)cccn2c1/C(O)=C1\C(=O)C(=O)N(CCN(C)C)C1c1ccncc1 (stereo not drawn)	4.49
COc1cccc(-c2cccc(NC(=O)C3CCN(Cc4nccs4)CC3)c2)c1	-37.1
Cc1ccc(OCCOc2ccc(Br)cc2)c([N+](=O)[O-])n1	-6.68
Cl.OC(COc1ccccc1)CN1CCN(Cc2ccc3c(c2)OCO3)CC1 (stereo not drawn)	-60.5
CCc1c(C(=O)Nc2cc(C)cc(C)c2)[nH]c(C)c1C(C)=O	12.7
COc1ccccc1C(=O)CSc1nccn1C	-11.1
CN=C1S/C(=C\c2ccc(OCC(=O)OC)c(OC)c2)C(=O)N1C	12.6
